“And” between values parts separate entries of the source, which are not always exact repeats. Identical values can stand only once. The panel holds about 83,000 compounds, 20% with a hit somewhere; the sample as a whole holds those more often.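 Activity criterion: percent growth below 10, measured after cells in 96-well plates were exposed to a single compound concentration for 48 hours.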 Unmarked numbers belong to inactive results. The source made the active and inactive calls.

The test system of the assay is MDA-MB-468 breast. The experiment in a line: NCI-60 one-dose screen, 48 h (100 = growth as untreated, 0 = no growth, -100 = all killed). The following applies: 10 µM unless noted.
`COc1ccc2c(c1)c(-c1nc(-c3c[nH]c4ncccc34)cs1)cn2CCN1CCOCC1`: the growth was 0.314% (active).

Take `COc1ccc2nc(NC(=O)COc3cc(/C=C\c4cc(OC)c(OC)c(OC)c4)ccc3OC)sc2c1`: the growth is -5.6% (active).

On to `ClCCN(CCCl)c1ccc(OCc2ccccc2)cc1`, for which the growth was 58.3%.

On to `O=C1N[C@@H]2[C@@H](O)[C@@H](O)[C@H](O)C[C@H]2c2cc3c(c(O)c21)OCO3`, for which the growth was -45.8% (active).

Regarding `O=C(O)c1cc(Cc2ccc(O)c(C(=O)O)c2)ccc1O` (tested in a mixture with another compound), the growth was -46.8% (active).

On to `COc1cccc2c1C(=O)c1c(O)c3c(c(O)c1C2=O)CC(O)(/C(C)=N/NC(=O)CCC(=O)N/N=C(\C)C1(O)Cc2c(O)c4c(c(O)c2C(OC2CC(N)C(O)C(C)O2)C1)C(=O)c1c(OC)cccc1C4=O)CC3OC1CC(N)C(O)C(C)O1` (centres undefined), for which the growth is -35.7% [5 µM] (active).

On to `CC(/C=N/N=C(N)N)=N\N=C(N)N`, for which the growth is 88.7%.

On to `Oc1ccc2c3c1O[C@H]1c4[nH]c5ccccc5c4C[C@@]4(O)C(C2)N(CC2CC2)CC[C@]314`, for which the growth was 90.5%.

Regarding `COC(=O)C[Se]C(=O)c1ccccc1OC(C)=O`, the growth is 34.8%.

As to `COc1cc2c(c(OC)c1OC)-c1ccc(O)cc1[C@@H](NC(C)=O)CC2`, the growth is -20.9% (active) and -7.5% (active).

On to `Nc1cc2nc3ccccc3nc2cc1N`, for which the growth was -11.9% (active).

As to `CC(N)Cc1ccc(O)cc1` (centres undefined), the growth was 107%.

In the case of `CCCCOCCOP(=O)(OCCOCCCC)OCCOCCCC`, the growth was 91.5%.

Take `CC(=O)OC[C@]1(C)C=C2C(=O)[C@](C)(O)C3(CC3)C(C)=C2[C@H]1O`: the growth is -71.7% (active).

With `N#CC(NC(=O)CCl)=C(Cl)Cl`, the growth is -48.2% (active).

`c1ccc(CCN2CCCCC2)nc1`: the growth is 107%.

Consider `Cc1cc(C)c(C[N+](C)(C)C)c(C)c1C`, for which the growth was 16.1%.

Regarding `C[Se]C(=O)c1ccccc1OC(C)=O`, the growth was 45%.

For `O=[N+]([O-])c1cc(Br)c(O)c(Br)c1`, the growth is 99.4%.

With `COc1ccc(N)cc1N`, the growth is 101%.

As for `O=C(O)CCCc1ccc(N(CCCl)CCCl)cc1`, the growth is 77.7%.

As to `CC(=O)Oc1ccccc1C(=O)NCCC[Se]C#N`, the growth is 19%.

Turning to `CC[PH+](CC)CC.O=COC1OC([S-])C(OC=O)C(OC=O)C1OC=O.[Au+]` (centres undefined), the growth was -78.8% (active).

On to `CCCCCSC1C2C(=O)C(Br)=CC13CCNc1c(O)c4c5c(c13)=[N+]2CCC=5C=N4` (centres undefined), for which the growth was -30.5% (active).

In the case of `COc1ccc2c(c1)c(-c1nc(-c3cn(C)c4ncccc34)cs1)cn2CCN1CCOCC1`, the growth was 45.8%.

Take `CC1=C2[C@@H](CC1)[C@]1(C)O[C@@](C(C)C)(C[C@H]1O)[C@H]2OC(=O)C1CC1c1ccccc1` (some centres undefined): the growth was 94.6%.

`CN(C)P1(N(C)C)=NP(N(C)C)(N(C)C)=NP(N(C)C)(N(C)C)=N1`: the growth was 106%.

On to `NC(=O)C(Cl)Cl`, for which the growth is 103%.

As for `CC1=C2C(=C[C@@](C)(C=O)[C@@H]2O)C(=O)[C@](C)(O)C12CC2`, the growth was -66.7% (active).

For `O=[N+]([O-])c1ccc([Se]C2CCCCC2Cl)c([N+](=O)[O-])c1` (centres undefined), the growth is 90.5%.

Turning to `C[C@]12CCc3sc(-c4ccc(Cl)cc4)nc3C1=CC[C@@H]1[C@@H]2CC[C@]2(C)C(=O)CC[C@@H]12`, the growth was 55.5%.

As to `COc1cc(/C=N/C2=C(C#N)C(c3ccco3)c3c(c4cc(C)ccc4oc3=O)O2)cc(OC)c1OC` (centres undefined), the growth was 109%.

Regarding `CNC(=O)CCl`, the growth is 100%.

For `Oc1ccc2c3c1OC1[C@@H](O)CC[C@@]4(O)[C@@H](C2)N(CC2CCC2)CC[C@]314` (some centres undefined), the growth was 99.8%.

Turning to `CC(C)(C)C(=O)OCOP(=O)(NCc1ccccc1)C1CCCN(O)C1=O` (centres undefined), the growth was -0.478% (active).

As to `COc1cccc(C=NC(Cc2cnc[nH]2)C(=O)O)c1O` (centres undefined), the growth was 55.4%.

For the molecule `COC(=O)[C@@H](C)C[C@H](Cc1ccccc1)NC(=O)c1nc([C@@H](C[C@H](C(C)C)N(C)C(=O)[C@@H](NC(=O)[C@H]2CC(=O)CCN2C)C(C)C)OC(C)=O)sc1C(C)C`, the growth was 7.54% (active).

With `Nc1nc(=S)nc(N)[nH]1`, the growth was 99.3%.

As for `c1cnc2[nH]cc(-c3csc(-c4cn(CCCCN5CCCCC5)c5ccccc45)n3)c2c1`, the growth is 98.6%.

The record behind these values is PubChem BioAssay (NCI).
